Compound activity deposited in PubChem by National Center for Advancing Translational Sciences (NCATS).
A selection: hits, their analogues and other compounds. The true share with any hit is near 6.9%.
L3MBTL1 inh = L3MBTL1 (human) inhibition. Potency, µM (series often up to 57.1 µM), for inactives: at the top dose activity, negative = inhibition, hits mostly inhibitors. Q9Y468. AID 485360. AlphaScreen L3MBTL1–H3K9me1 peptide binding. 230,000 compounds, 0.66% hits; further: on the % scale 0 is the no-effect control and ±100 the full control effect; nearly all actives have a fitted effect of over 60% in size
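AlphaScreen proximity signal between nickel-chelate acceptor and streptavidin donor beads (final 10 ug/mL) reports binding of 50 nM L3MBTL1 to 75 nM biotin-H3 K9me1 peptide; complex incubated with compounds 30 min at room temperature; cefsulodin titration as control.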
JMJD2A Tudor = inhibitors of human JMJD2A Tudor domain; 390,000 compounds, 4.4% hits; AID 504339; O75164; Potency, µM (titrated, usually from 114 µM), without a hit: at the highest dose activity change, negative = inhibition, hits mostly inhibitors; AlphaScreen JMJD2A-Tudor / H3K4me3 peptide binding; further: on the % scale 0 is the no-effect control and ±100 the full control effect; nearly all actives have a fitted effect of over 50% in size
BAZ2B block = BAZ2B (human) inhibition. AlphaScreen BAZ2B-H3K14Ac peptide displacement. Potency, µM (top dose mostly 114 µM), without a hit: at the highest dose activity change, negative = inhibition, hits mostly inhibitors. 360,000 compounds, 4.4% hits; further: on the % scale 0 is the no-effect control and ±100 the full control effect; nearly all actives have a fitted effect of over 60% in size
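Protein-peptide AlphaScreen: BAZ2B 50 nM, b-H3K14Ac 50 nM, 1x PBS pH 7.4 + 0.01% Tween-20. Preincubation 30 min RT; cpd 30 min RT (top 110 uM); beads 20 min RT, light-protected.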
VDR inh = inhibitors of human vitamin D receptor; P11473; VDR-SRC2-3 peptide fluorescence polarization, 2 h; Potency, µM, without a hit: max response, negative = inhibition, hits mostly inhibitors; 400,000 compounds, 0.93% hits; further: on the % scale 0 is the no-effect control and ±100 the full control effect
Target sequence (P11473 whole entry, looked up): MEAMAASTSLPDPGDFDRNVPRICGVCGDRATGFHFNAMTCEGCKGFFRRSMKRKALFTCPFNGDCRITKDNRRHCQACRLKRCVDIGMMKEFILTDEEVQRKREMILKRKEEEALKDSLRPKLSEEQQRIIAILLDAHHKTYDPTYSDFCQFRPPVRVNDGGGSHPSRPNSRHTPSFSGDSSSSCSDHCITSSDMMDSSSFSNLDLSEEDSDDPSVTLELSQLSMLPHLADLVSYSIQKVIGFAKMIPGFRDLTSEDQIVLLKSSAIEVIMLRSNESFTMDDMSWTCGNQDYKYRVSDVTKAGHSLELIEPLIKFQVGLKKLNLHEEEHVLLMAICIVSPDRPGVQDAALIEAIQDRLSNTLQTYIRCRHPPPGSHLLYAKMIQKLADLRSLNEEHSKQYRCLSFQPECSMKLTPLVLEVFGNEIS
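The screen uses fluorescence polarization to detect compounds that interfere with recruitment of the SRC2-3 coactivator peptide to VDR; plates are read after 2 h at room temperature.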
HP1b binding inh = inhibitors of HP1-beta chromodomain binding to methylated histone tails | P83916 | AlphaScreen HP1-beta / biotin-H3K9me3 peptide binding | Potency, µM (titrated, usually from 114 µM), inactives show at the highest dose activity change, negative = inhibition, hits mostly inhibitors | 390,000 compounds, 0.56% hits | AID 540317; further: nearly all actives have a fitted effect of over 70% in size
Target sequence (P83916 whole entry, looked up): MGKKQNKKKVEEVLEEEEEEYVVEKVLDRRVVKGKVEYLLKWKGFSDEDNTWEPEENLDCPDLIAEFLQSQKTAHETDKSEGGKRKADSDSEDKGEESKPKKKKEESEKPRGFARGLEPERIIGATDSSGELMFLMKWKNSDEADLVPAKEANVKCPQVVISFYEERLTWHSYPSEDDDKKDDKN
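AlphaScreen: HP1-beta (50 nM) preformed 30 min with biotin-H3(1-18)K9me3 peptide (50 nM) in PBS pH 7.4, 0.01% Tween-20. Compound added for 30 min at RT, then streptavidin donor/nickel chelate acceptor beads (10 ug/mL) for 30 min.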
PLK1 PBD block = inhibitors of human PLK1 polo-box domain binding; 360,000 compounds, 2.8% hits; Plk1 PBD binding of FITC phosphopeptide, fluorescence polarization; Potency, µM, inactives show max response, negative = inhibition, actives largely listed as inhibitors; P53350; further: series mostly up to about 57 µM; on the % scale 0 is the no-effect control and ±100 the full control effect; nearly all actives have a fitted effect of over 65% in size
An asterisk follows results filed as active; ! = repeats disagree; [ ] = dose if it differs, or a comment. The call rests on the fitted dose curve; in most records, active means well fitted curve in the direction sought with a large enough effect; inconclusive means small, poorly fitted or top-dose-only effect, or another doubt; inactive means no such curve, though single readings can be large; an effect the other way counts as inactive or inconclusive. Potency means the concentration at half of the fitted maximal effect.

For O=C(Cc1n[nH]c(=O)c2ccccc12)OCC(=O)c1ccc(OC(F)F)cc1OC(F)F the results were L3MBTL1 inh -3%, JMJD2A Tudor -12%, BAZ2B block -6%, VDR inh -23%, HP1b binding inh 12% and PLK1 PBD block -10%.
Screening CC(C)CC(=O)N1CCN(C(=O)CCC2CCCC2)CC1 returned L3MBTL1 inh 0%, JMJD2A Tudor -21%[11.4 µM], BAZ2B block 16%, VDR inh -10%, HP1b binding inh 2% and PLK1 PBD block 27µM*.
For O=C(CN1CCN(Cc2ccc3c(c2)OCO3)CC1)N1CCc2[nH]c3ccccc3c2C1 the results were L3MBTL1 inh -28% and BAZ2B block inconclusive.
`CN1CCN(Cc2nc3ccccc3c(=O)n2Cc2nc(-c3cccc([N+](=O)[O-])c3)cs2)CC1` gave JMJD2A Tudor inconclusive, BAZ2B block 40µM*, VDR inh -10%, HP1b binding inh inconclusive and PLK1 PBD block 27µM*.
Screening COc1ccc(NC(=O)C2C3C=CC4(O3)C2C(=O)N(CCN2CCCCC2)C4C(=O)NC2CCCC(C)C2C)cc1 (stereo not drawn) returned JMJD2A Tudor -15%, BAZ2B block -3%, VDR inh 14%, HP1b binding inh 12% and PLK1 PBD block -3%.
COc1cc2[nH]c3c(Cl)ncnc3c2cc1OC was read as L3MBTL1 inh -13%, JMJD2A Tudor -12%, BAZ2B block 45µM*, VDR inh -7%, HP1b binding inh 20% and PLK1 PBD block -3%.
Screening Cc1ccc(-n2nc3c(N4CCC(C(=O)NCc5ccc(C)o5)CC4)nnc(C)c3c2C)cc1 returned JMJD2A Tudor 45µM*, BAZ2B block 50µM*, VDR inh -2%, HP1b binding inh 42% and PLK1 PBD block -7%.
For COc1ccc(Cc2nnc(SCC(=O)c3ccc4c(c3)NC(=O)CO4)o2)cc1 the results were L3MBTL1 inh 2%, JMJD2A Tudor -6%, BAZ2B block 11%, VDR inh -10%, HP1b binding inh 36% and PLK1 PBD block 2%.
`COc1ccc(C(=O)/C=C/c2ccccc2)cc1` gave VDR inh 25µM*.
`COc1cc(OC)c(NC(=O)c2nn(-c3ccc(C)cc3)c(=O)c3c2c2ccccc2n3C)cc1Cl` gave JMJD2A Tudor -16%, VDR inh 1% and HP1b binding inh 9%.
Cn1c(=O)n(Cc2ccccc2F)c2ccccc21 was read as L3MBTL1 inh 5%, JMJD2A Tudor 3%[57.1 µM], BAZ2B block 4%, VDR inh 24%, HP1b binding inh 82% and PLK1 PBD block -7%.
`CCc1ccc(NC(=O)C(=O)NCC(c2ccc3c(c2)OCO3)N2CCN(C)CC2)cc1` (stereo not drawn) gave JMJD2A Tudor -24%, BAZ2B block -20%, VDR inh 5% and HP1b binding inh 12%[57 µM].
Screening COc1cccc(CNc2ccc3[nH]c(=O)[nH]c3c2)c1OCc1ccc(F)cc1 returned L3MBTL1 inh inconclusive, JMJD2A Tudor 40µM*, BAZ2B block 45µM*, VDR inh 3%, HP1b binding inh inconclusive and PLK1 PBD block -9%.
CCOC(=O)C1=C(C)N=c2s/c(=C/c3ccc(OCC(=O)O)cc3)c(=O)n2C1c1ccc(SC)cc1 (stereo not drawn) was read as L3MBTL1 inh inconclusive and BAZ2B block 35µM*.
Screening CC1(C)CC(=O)C2=C(C1)Nc1[nH]c(=S)[nH]c(=O)c1C2c1ccccc1 (stereo not drawn) returned L3MBTL1 inh -4%, JMJD2A Tudor 45µM*, BAZ2B block -35%, VDR inh -21%, HP1b binding inh -3% and PLK1 PBD block inconclusive.
Screening NC(=O)c1cc[n+](CC2=C(C(=O)[O-])N3C(=O)[C@@H](NC(=O)Cc4cccs4)[C@@H]3SC2)cc1 returned VDR inh 16µM*.
COc1ccccc1/C=C/C=N\N1CCN(Cc2ccccc2Cl)CC1 was read as L3MBTL1 inh -17%, JMJD2A Tudor 20µM*, BAZ2B block 40µM*, VDR inh 7%, HP1b binding inh inconclusive and PLK1 PBD block 1%.
`CC(=O)OC(Cn1nc(C)cc1C)c1ccccc1` (stereo not drawn) gave JMJD2A Tudor inconclusive, BAZ2B block 1%, VDR inh -13%, HP1b binding inh -9% and PLK1 PBD block inconclusive.
For CCCCCCCCCCCCC[N+](C)(C)Cc1ccccc1 the results were VDR inh 75%.
For O=C1/C(=C/c2ccncc2)SC(=S)N1N1CCOCC1 the results were JMJD2A Tudor -21%, BAZ2B block -33%, VDR inh -21%, HP1b binding inh -14% and PLK1 PBD block inconclusive.
`CC(Nc1ccc2c(c1)OCCO2)C(=O)N1c2ccccc2CC1C` (stereo not drawn) gave JMJD2A Tudor inconclusive, BAZ2B block 40µM*, VDR inh -14%, HP1b binding inh -13% and PLK1 PBD block -22%.
For CC1(C)CC(c2nc(-c3ccc(Br)cc3)cs2)CCS1 (stereo not drawn) the results were L3MBTL1 inh 31%, JMJD2A Tudor inconclusive, BAZ2B block 42%, VDR inh inconclusive, HP1b binding inh 70% and PLK1 PBD block 3.8µM*.
